The values that follow come from PubChem BioAssay AID1209 (Sanford-Burnham Center for Chemical Genomics, 2008).

Screen size: about 190,000 compounds; about 810 (0.43%) were called active. The list comes from a sample in which actives are over-represented; it also holds similar structures and randomly drawn compounds. A number with no mark means an inactive call. Rule as the data show it: active = inhibition above about 50%; inactive = the rest.

The target in this experiment is Mannose-6-phosphate isomerase (Homo sapiens) (UniProt P34949). Put plainly: inhibitors of human PMI, primary screen, biochemical, fluorescence intensity, coupled assay (AID 1209).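 Also: plate controls were DMSO vehicle for no effect and wells lacking substrate for full effect.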 To be noted: purified PMI enzyme, at 20 µM, active compounds read high.
Mannose-6-phosphate isomerase (Homo sapiens), sequence (P34949 whole entry, looked up): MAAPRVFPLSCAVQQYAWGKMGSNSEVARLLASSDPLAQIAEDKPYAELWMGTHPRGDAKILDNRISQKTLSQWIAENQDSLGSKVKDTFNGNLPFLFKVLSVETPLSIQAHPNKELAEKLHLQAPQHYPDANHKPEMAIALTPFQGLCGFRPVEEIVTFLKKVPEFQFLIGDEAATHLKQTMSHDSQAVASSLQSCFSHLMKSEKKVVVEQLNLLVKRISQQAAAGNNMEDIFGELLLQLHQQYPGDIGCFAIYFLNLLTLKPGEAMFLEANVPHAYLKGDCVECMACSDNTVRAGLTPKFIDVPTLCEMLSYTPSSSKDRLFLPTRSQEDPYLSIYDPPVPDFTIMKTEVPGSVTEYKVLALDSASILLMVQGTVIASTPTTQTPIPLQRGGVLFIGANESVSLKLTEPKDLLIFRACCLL
For `COc1ccc(/C=N/Nc2nc(N3CCCC3)nc(N3CCCC3)n2)cc1O`, the inhibition was -10.3%. Take `O=C(CC1SC(=O)N(Cc2cccc3ccccc23)C1=O)Nc1nccs1` (configuration not stated): the inhibition was 9.8%. On to `S=c1[nH]ncn1/N=C/c1ccccn1`, for which the inhibition was 5.3%. On to `Oc1c(Cl)cc(Cl)c2cccnc12`, for which the inhibition is 21.3%.

Regarding `COc1ccc(C2(c3ccc(O)cc3O)CC(c3ccccc3Cl)NC(=S)N2)cc1` (configuration not stated), the inhibition was 11.9%.

Consider `CCCn1nc(C(=O)NC2CCCc3ccccc32)c2ccccc2c1=O` (configuration not stated), for which the inhibition is 6.9%. Under `COC(=O)CNC(=O)Cn1cnc2sc(C)c(S(=O)(=O)N3CCC(C)CC3)c2c1=O` stands -9%. On to `Cn1c(-c2ccco2)n[nH]c1=S`, for which the inhibition is -5%.

For `CN(C)C(=S)Nn1c(-c2ccccc2)nc2ccccc2c1=O`, the inhibition is 4.8%. In the case of `Cc1cccnc1NC(=O)C1CCN(S(=O)(=O)c2c(C)noc2/C=C/c2ccco2)CC1` it was 50.7% (active). For the compound `Cc1cc(C)n(-c2ccc(C(=O)Nc3cccc(S(=O)(=O)N(C)C)c3)cc2)n1`, the inhibition was 5.5%. Regarding `COc1ccc(CNC(=O)c2cccc3c2C(=O)N(Cc2cccnc2)C3)cc1`, the inhibition is 4.4%. Turning to `COc1cc(/C=N/NC(=O)C(Cc2c[nH]c3ccccc23)NC(=O)OCC(C)C)cc([N+](=O)[O-])c1OCc1ccccc1` (configuration not stated), the inhibition was 13.6%. `CCOC(=O)c1c(C)oc2ccc(O)cc12`: the inhibition was 8.3%.

As for `Oc1ccc(CN2CCCCC2)c2cccnc12`, the inhibition was 43.3%. In the case of `CN(/N=C/c1ccco1)C1=NS(=O)(=O)c2ccccc21` it was 10.9%.

Take `CCCCC(=O)Nc1sc(C(=O)N(CC)CC)c(C)c1C(=O)OC`: the inhibition is 58.3% (active).

With `Cc1ccc(COc2ccc(Br)cc2/C=N/O)cc1`, the inhibition is 19.7%. Consider `Oc1ccc(-c2nc(-c3ccc(O)c(O)c3)cs2)cc1`, for which the inhibition was 54.3% (active). Regarding `COc1ccc(S(=O)(=O)N2CCCC(C(=O)NCc3ccccn3)C2)cc1` (configuration not stated), the inhibition was 14%. Under `CCOC(=O)CC1C(=O)NCCN1C(=O)c1ccc(F)cc1F` (configuration not stated) stands -8.1%.

For the compound `CCOC(=O)C1C(=O)NC(SCC(=O)Nc2nccs2)=C(C#N)C1c1ccccc1OCC` (configuration not stated), the inhibition is 54.2% (active).

As to `Cc1cccc2cc(C#N)c(SCc3nnc(-c4ccccc4[N+](=O)[O-])o3)nc12`, the inhibition was 11.1%.

As to `Clc1ccc(C2=CC(c3ccco3)n3ncnc3N2)cc1` (configuration not stated), the inhibition was -12.4%.

On to `CCCCN(C(=O)Cn1nnc2ccccc21)C(C(=O)NCc1ccco1)c1ccncc1` (configuration not stated), for which the inhibition is -0.5%.

For the compound `O=C(C1CCN(S(=O)(=O)c2cccc3nsnc23)CC1)N1CCn2c1nc1ccccc12`, the inhibition was 8.5%.

As for `Cc1ccc(-c2nnc(N3CCN(c4ccccn4)CC3)c3ccccc23)cc1`, the inhibition was 10.5%.

Turning to `COc1ccc(C=Nc2ccc3[nH]ncc3c2)c(O)c1`, the inhibition was 47.9%. In the case of `CNCc1ccccc1Sc1ccc(O)c(O)c1` it was 74.9% (active); in that of `CCOC(=O)c1c(NC(=O)Cn2cnc([N+](=O)[O-])n2)sc2c1CCCC2`, 18.4%; in that of `Cc1ccc(SCC(=O)NC(=O)NCc2ccco2)cc1C`, -3.3%. In the case of `CSc1nc(=NC(C)=O)ss1` it was 54.4% (active); in that of `O=[N+]([O-])c1ccc(O)c2cccnc12`, -10.1%. Under `Oc1ccc(CNc2ccc(F)cc2)c2cccnc12` stands 36.2%; under `CC(C)(C)c1ccc(C(=O)CSc2nc3ccccc3c(=O)[nH]2)cc1`, -6.3%. For the compound `Oc1ccc(COCc2ccccc2)c2cccnc12`, the inhibition is 46.1%.

As for `CCCCCCn1c(=O)[nH]c2nc3cc(N)c(C)cc3nc2c1=O`, the inhibition is 35.2%. With `CC(C)CCCNc1nc(N2CCOCC2)nc(N2CCOCC2)n1`, the inhibition was 3.3%.

As for `CCCSc1nnc2nc(C)cc(C)n12`, the inhibition is -2.6%. Turning to `Clc1ccc(/C=N/Nc2ccccn2)cc1`, the inhibition is -8.3%.

Turning to `O=C(COC(=O)c1ccc(S(=O)(=O)N2CCCC2)cc1)Nc1cccnc1Cl`, the inhibition was -7.2%. Under `COc1cc2c(C#N)c(N3CCOCC3)nc(N)c2c(N)n1` stands 28.9%; under `CCCC(=O)NCCCc1nc2ccccc2n1C(C)C`, 2.7%; under `CC(C)c1ccc(CN2CC(C(=O)O)CC2=O)cc1` (configuration not stated), -7%.

For the compound `COC(=O)[C@@]1(Cc2ccc(OC)cc2)[C@H]2c3cc(C(=O)N4CCCC4)n(Cc4ccc(C)o4)c3C[C@H]2CN1C(=O)c1ccccc1`, the inhibition is 9.2%.

Turning to `Cc1ccsc1/C=C1\CCc2ccccc2C1=O`, the inhibition is 25.2%. `CCOc1ccc(CONS(=O)(=O)c2ccc(NC(C)=O)cc2)cc1Cl`: the inhibition was 16.3%. Under `CC1(C)Cc2c(sc(N)c2C#N)C(C)(C)N1` stands 11.6%. In the case of `NC(=O)c1nn(CC(=O)Nc2ccc3c(c2)OCO3)cc1[N+](=O)[O-]` it was 0%. Under `C=CCn1c2[n+](c3ccccc3c1=O)CCCCC2` stands 66.2% (active); under `CCn1c(N)c(C(=O)N2CCOCC2)sc1=S`, 8.6%. Consider `O=C(Nc1ccc(N2CCCC2)c(Cl)c1)c1ccccc1[N+](=O)[O-]`, for which the inhibition was -3.5%. In the case of `CC(C)(C)C(=O)CSc1nnc(Nc2ccccc2)s1` it was 39.6%; in that of `O=C(CN1C(=O)NC2(CCc3ccccc3C2)C1=O)Nc1ccc(Cl)cc1F` (configuration not stated), 8.5%. Under `COc1ccccc1N1CCN(CCCCOc2cccc3ccccc23)CC1` stands -10.7%. Under `Cc1ccccc1-c1cc(C(=O)Nc2sc(C(=O)OC(C)C)c(C)c2C#N)c2ccccc2n1` stands 61.2% (active); under `COc1cc(/C=C2\SC(=S)NC2=O)ccc1OS(=O)(=O)c1ccccc1`, 29.8%.

In the case of `Cn1cc2ccc(N)cc2n1`, the inhibition was 72.9% (active). As to `CCN1CCCC1CNC(=O)CSc1cc(=O)n(C)c2cc(Cl)ccc12` (configuration not stated), the inhibition is -0.3%. Under `Cc1nnc(Sc2cc(NCCO)c([N+](=O)[O-])c3nonc23)s1` stands -0.7%; under `C=CCN=c1scc(C)n1/N=C/c1ccc(O)c(O)c1`, 49.2%. In the case of `CCc1ccc(NC(=S)/N=C(\N)Nc2nc(C)c3cc(CC)ccc3n2)cc1`, the inhibition is 11.4%. Under `CCOC(=O)c1sc(/N=C/N(C)C)nc1C` stands -4.1%. Consider `Cc1ccccc1CN1N=C(/C=C/c2ccccc2)CCC1=O`, for which the inhibition is -3.6%.

`CC(C)(C)NC(=O)COc1ccc(CNc2ncn[nH]2)cc1`: the inhibition is 6.1%. With `Oc1ccc(/C=N/Nc2nc(N3CCCC3)nc(N3CCCC3)n2)cc1O`, the inhibition was 57.6% (active). In the case of `Cc1cc2nc3c(=O)n(C4CCCCC4)c(=O)[nH]c3nc2cc1N`, the inhibition was 51.7% (active). Under `Cc1cccnc1Nc1nc(-c2ccc(O)cc2O)cs1` stands 10.6%. In the case of `COc1ccc2c(c1)C(=O)N(c1ccccc1C)C(=O)C2(C)C` it was -9.2%. With `O=[N+]([O-])c1nn(-c2ccccc2)n(O)c1=NCCc1ccccc1`, the inhibition is -5.6%. Regarding `O=C(CCC1CCCCC1)NCCN1C2=NC[C@H](Cc3ccccc3)N2C[C@H]1Cc1ccc(O)cc1`, the inhibition is 8%. Consider `CCOC(=O)c1c(NC(=O)Nc2ccc(Cl)cc2)sc(C)c1C`, for which the inhibition is 2.4%.

For `Cc1ccc(/C=N\NC(=O)C2COc3cc4ccccc4cc3O2)o1` (configuration not stated), the inhibition was 5%.

With `Cc1ccc(/C=C(/C#N)C(=O)NC(=O)Oc2ccccc2)cc1`, the inhibition was 4.9%. In the case of `CCn1c(N)c(C(=O)NCC2CCCO2)sc1=S` (configuration not stated) it was 70.4% (active); in that of `O=C(C1CCCC1)N1CCC(CO)(Cc2ccccc2Cl)CC1`, 0.9%. For `C=CCN1C(=O)S/C(=C/c2ccc(Sc3nc4ccccc4[nH]3)o2)C1=O`, the inhibition was 44.5%. Under `Cc1cc(NC(=O)CSc2ncnc3ccccc23)no1` stands 15.8%. Under `Cc1cc(OC(C)C(N)=O)nc(-c2ccccc2)n1` (configuration not stated) stands -14.2%; under `CN(C)c1ccc(/C=N/Nc2cc(N3CCOCC3)nc(N3CCOCC3)n2)cc1`, 73.3% (active); under `CC(C)N(C(=O)c1sc2cc([N+](=O)[O-])ccc2c1Cl)C(C)C`, 0.2%.

Consider `CC(=O)c1ccc(NC(=S)N2CCN(c3cccc(Cl)c3)CC2)cc1`, for which the inhibition is -6.5%.

Take `CC(=O)n1cc(Nc2ccc([N+](=O)[O-])cc2)c2ccccc21`: the inhibition is -30.8%. In the case of `CCOc1c(Cl)cc(CNc2ccc(S(N)(=O)=O)cc2)cc1OC` it was -1.5%; in that of `O=C(O)c1ccc2nc(-c3ccccc3)sc2c1`, -10.7%. In the case of `CC(NC(=O)C(=O)N/N=C\c1cccc([N+](=O)[O-])c1)c1ccccc1` (configuration not stated) it was 10.5%; in that of `CC(=O)Nc1ccc(C)c([N+](=O)[O-])c1`, -6.2%; in that of `COc1cccc(NC(=O)C2CC(=O)N=C(N)S2)c1` (configuration not stated), 15.2%. Under `CCC(CC(C)(C)O)C(=O)NNC(=S)Nc1ccccc1` (configuration not stated) stands 3.1%.

On to `COC(=O)c1ccc(C(=O)OC)c(NC(=O)C(C)(C)C)c1`, for which the inhibition is -4.3%.

As for `CCOc1cc(/C=C2/C(=O)N(c3ccccc3)N=C2C)ccc1OC(=O)c1cccs1`, the inhibition was 13.1%.

On to `CCOc1ccc(OCC(=O)OCn2c(SC)nnc(C)c2=O)cc1`, for which the inhibition was 15.9%.

With `OCc1ccccc1N=c1ssnc1Cl`, the inhibition is 78.3% (active). In the case of `COC(=O)c1ccc(-c2nc(O)c3cnccn23)cc1` it was -13.6%; in that of `Oc1ccc2ccccc2c1/C=N/c1nc2c(s1)CCCC2`, 45.8%; in that of `Cc1ccc(-c2nnc(-c3ccc(NC(=O)c4ccco4)cc3)o2)cc1`, 75.9% (active). For the compound `COc1ccc2c(c1)-c1nc(/N=C/c3c(O)ccc4ccccc34)sc1CC2`, the inhibition is 77.9% (active). For `O=C(N1CCCCCC1)n1c(Cc2ccccc2)nc2ccccc21`, the inhibition was -0.4%.

Turning to `CCOc1ccccc1NC(=O)NCc1cccnc1`, the inhibition was 0.3%. As to `FC(F)(F)c1ccccc1NC(=S)Nc1cccc2cnccc12`, the inhibition is 5.4%. Under `CC[N+](C)(CC)CC(O)COCC1COc2ccccc2O1` (configuration not stated) stands 19.8%; under `Cc1ccc(-n2c(N)c(C(=O)N3CCN(C)CC3)sc2=S)cc1`, 2.7%.
